BCR signal inh: qHTS Assay to Find Inhibitors of Chronic Active B-Cell Receptor Signaling; ABC-DLBCL IkBa-CBG/CBR reporter, luminescence ratio, 4 h; Potency, µM (highest dose often 46.1 µM), inactives show at the highest dose activity change, negative = inhibition, hits mostly inhibitors; 340,000 compounds, 0.05% hits; AID 493014, 2011; active = well fitted inhibition curve with a large enough effect in the signal ratio, with a control signal flat, not every such curve was filed as active; inconclusive = small, poorly fitted or top-dose-only effect, or effect the other way, or a change in a side signal; the % refers to the signal ratio;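 also: potency is read from the fitted curve at half-maximal effect; plate controls were basal doxycycline-induced cells for no effect and cells given 10 µM MG132 for full effect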
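Cell line TMD8 (human ABC DLBCL), stably expressing tet-inducible CBG68-IkBa fusion and CBR; IMDM/0.5% FBS; cpd up to 46 uM; dox induction, 4 h, 37C/5% CO2; dual luminescence; green/red ratio; MG132 control.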
Giardia killer: Small Molecules that selectively kill Giardia lamblia: qHTS; Giardia lamblia trophozoite viability; activity change, % at 7.66 µM, hits read low; 340,000 compounds, 0.15% hits; in the data active = activity change below about -80%; inconclusive = between about -30% and that limit;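 also: parasites exposed to compound for two days anaerobically before the ATP read; % is scaled to controls: 0 for no effect and ±100 for the full control effect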
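Giardia trophozoites, 100 cells per well, were exposed to compounds for 48 hrs at 37 deg C under anaerobic conditions; viability was then read as ATP content by bioluminescence after 15-30 min at room temperature.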
SW480 rereplic: A quantitative high throughput screen for small molecules that induce DNA re-replication in SW480 colon adenocarcinoma cells. SW480 DNA re-replication, Hoechst DNA content imaging, 48 h. Potency, µM (top dose mostly 46.1 µM), for inactives: top-dose re-replication activation, actives largely listed as activators. 340,000 compounds, 1.8% hits; also: potency is read from the fitted curve at half-maximal effect; % of control where 0% means no effect; nearly all actives have a fitted effect of over 55% in size
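DNA re-replication was detected as more nuclei of elevated Hoechst intensity after 48 hr exposure to compound (23 nL pinned per well of 250 cells).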
RORgamma inh: qHTS for inhibitors of ROR gamma transcriptional activity. Nuclear receptor ROR-gamma (Mus musculus), P51450. Drosophila S2 Gal4-RORgamma UAS-luciferase reporter, 20 h. Potency, µM (top dose mostly 53.6 µM), for the others: top-dose activity change, negative = inhibition, usual class: inhibitors. 310,000 compounds, 5.4% hits; also: potency is read from the fitted curve at half-maximal effect; % is scaled to controls: 0 for no effect and ±100 for the full control effect; nearly all actives have a fitted effect of over 60% in size
Target sequence (P51450 whole entry, looked up, the tested form may be a part): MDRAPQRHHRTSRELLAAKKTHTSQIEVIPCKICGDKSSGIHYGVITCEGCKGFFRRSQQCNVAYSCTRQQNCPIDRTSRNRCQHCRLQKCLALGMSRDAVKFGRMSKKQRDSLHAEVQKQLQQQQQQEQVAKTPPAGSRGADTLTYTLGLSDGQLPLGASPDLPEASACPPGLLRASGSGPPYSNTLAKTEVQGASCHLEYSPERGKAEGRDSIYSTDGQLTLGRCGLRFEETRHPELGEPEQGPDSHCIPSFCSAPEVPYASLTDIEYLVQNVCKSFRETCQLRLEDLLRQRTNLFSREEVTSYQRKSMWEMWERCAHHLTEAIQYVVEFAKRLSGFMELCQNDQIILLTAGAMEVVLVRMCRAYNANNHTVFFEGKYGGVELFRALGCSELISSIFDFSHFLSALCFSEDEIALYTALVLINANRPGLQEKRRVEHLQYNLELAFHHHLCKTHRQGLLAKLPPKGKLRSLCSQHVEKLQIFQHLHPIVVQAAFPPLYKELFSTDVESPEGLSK
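In this cell-based reporter format, copper sulfate (700 uM final) drives Gal4–ROR gamma fusion expression from a metallothionein promoter in Drosophila Schneider cells; compounds preincubated 1 hr, reporter read after 20 hr at ambient temperature.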
MCF10A rereplic: A quantitative high throughput screen for small molecules that induce DNA re-replication in MCF 10a normal breast cells; MCF 10A DNA re-replication, Hoechst nuclear intensity, 48 h; Potency, µM (doses to about 46.1 µM), without a hit: at the top dose activity, positive = re-replication, actives largely listed as activators; 350,000 compounds, 2.9% hits; AID 624296, 2012; also: potency is read from the fitted curve at half-maximal effect; % of control where 0% means no effect; nearly all actives have a fitted effect of over 50% in size
VP16 counter: VP16 counterscreen qHTS for inhibitors of ROR gamma transcriptional activity. Drosophila S2 Gal4-VP16 UAS-luciferase, luminescence, 20 h. Potency, µM (doses to about 53.6 µM), inactives show at the highest dose activity, negative = inhibition, usual class: inhibitors. 310,000 compounds, 3.5% hits. AID 2546, 2010;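 also: Gal4-VP16 expression switched on by copper sulfate through the metallothionein promoter; potency is read from the fitted curve at half-maximal effect; % is scaled to controls: 0 for no effect and ±100 for the full control effect; nearly all actives have a fitted effect of over 50% in size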
* hit, by the source's call; u = inconclusive; x = no result shown; [ ] = another dose, or the depositor's remark. In the library only some 8.3% were active in any assay of this set; here they are far more common. Unless noted, calls follow the shape of the dose curve; as a rule, active = well fitted curve in the direction sought with a large enough effect; inconclusive = small, poorly fitted or top-dose-only effect, or another doubt; inactive = no such curve, though single readings can be large; an effect the other way counts as inactive or inconclusive.

SMILES	BCR signal inh	Giardia killer	SW480 rereplic	RORgamma inh	MCF10A rereplic	VP16 counter
O=C(CNC(=O)c1ccc(Cl)cc1)NCc1ccccn1	-1.2%	1.3	-17.7%	x	3.0%	x
Cc1ccc2nc(SCC(=O)Nc3ccccc3N3CCOCC3)c(C#N)cc2c1	u	-29.5	u	-38.5%	u	u
O=C(c1ccc(Cl)cc1)N1CCC(C(=O)N2CCN(c3ncccn3)CC2)CC1	-3.2%	-4.8	-0.8%	x	-1.6%	x
Cn1c(=O)[nH]c(=O)c2c1nc(N1CCN(CCO)CC1)n2Cc1ccccc1Cl	u	4.0	-16.1%	-0.4%	0.651µM*	7.4%
O=C(c1c[nH]c(C(=O)N2CCN(c3ccccc3F)CC2)c1)c1cccc(Cl)c1Cl	2.6%	-21.3	u	-26.5%	3.66µM*	1.2%[10 µM]
Cc1ccc(NCc2n[nH]c(=S)n2-c2ccccc2)c(C)c1	5.2%	3.5	0.5%	1.78µM*	15.8%	u
CCOC(=O)C(=NC(C)(C)C)NNc1cc(Cl)ccc1Cl	u	7.5	-0.8%	-8.6%	u	4.7%
CC(C)(C)C1CC=C2C(C#N)=C(N)C(C#N)(C#N)C(c3cccs3)C2C1 (centres undefined)	-17.9%	x	x	-2.3%	x	5.8%
CCCNc1c(NS(=O)(=O)c2ccc(C)cc2C)c(=O)oc2ccccc12	u	10.7	-0.6%	-0.2%	-0.4%	-16.1%
CC(C)C[C@H](NC(=O)c1nc[nH]c1C(=O)NC1CCN(C(=O)OC(C)(C)C)CC1)C(=O)OC(C)(C)C	-1.3%	-12.7	0.6%	3.16µM*	13µM*	7.08µM*
O=c1cc(-c2ccccc2)nc2c(-c3ccccc3)c(C(F)(F)F)[nH]n12	3.9%	-14.1	u	-36.9%	8.2µM*	3.3%
Cc1ccc(NC(=S)NCC2CCCO2)cc1C (centres undefined)	-9.1%	-7.1	-21.4%	u	-2.1%	10µM*
O=C(c1cc2sccc2n1Cc1ccc(F)cc1)N1CCN(c2nc3ccccc3s2)CC1	u	2.7	15.0%	u	1.5%	11.2µM*
O=C(Nc1ccc(-c2nc3c(ccc4ccccc43)o2)cc1)c1ccco1	1.1%	4.9	u	u	4.61µM*	u
Cc1ccccc1NC(=O)CSc1nnc(C)c2ccccc12	u	-12.2	0.3%	-2.8%	17.1%	5.5%
Cc1ccc(-n2nc(C)c(/C=N/n3c(C)n[nH]c3=S)c2Cl)cc1	u	-0.2	2.5%	3.55µM*	4.1%	-7.4%
CN(C)c1ccc(C2CNC(c3ccc(Cl)c([N+](=O)[O-])c3)c3[nH]c4ccccc4c32)cc1 (centres undefined)	0.1%	21.2	14.6µM*	-5.5%	4.11µM*	3.0%
OCCN1CCN(c2cc(C(F)(F)F)nc3ccccc23)CC1	-3.4%	5.6	-4.5%	32.2%	9.2%	0.7%
COc1ccccc1NC(=O)Cc1csc(NC(=S)Nc2ccc(C)cc2)n1	u	-9.2	20.6µM*	0.891µM*	u	2.82µM*
CCCOc1cccc(-c2nnc(NC(=O)c3ccco3)s2)c1	u	u	8.3%	-25.1%	8.2µM*	-1.3%
COC(=O)c1cnn(-c2ccccc2)c1/C=N/NC(=S)Nc1ccccc1	u	20.3	2.7%	0.891µM*	1.1%	3.55µM*
O=C(C[C@@H]1C/C=C\C[C@H](Cc2ccc(F)cc2)C(=O)OC[C@H]2CCCN2C1=O)N[C@H](CO)Cc1ccccc1	-1.2%	12.4	6.0%	x	-21.9%	x
CC(CNC(=S)Nc1cc(F)cc(F)c1)CSc1ccc(Cl)cc1 (centres undefined)	u	12.8	2.4%	8.91µM*	-0.6%	u
COc1ccc(C2=NN(C3=NN=C(N)Cc4ncnn43)C(O)(C(F)(F)F)C2)cc1 (centres undefined)	-14.5%	-18.1	-4.9%	8.91µM*	0.581µM*	11.2µM*
NCCN(Cc1ccc(Cl)c(Cl)c1)c1ccc(Br)cn1	x	-16.5	x	x	x	x
SMILES	BCR signal inh	Giardia killer	SW480 rereplic	RORgamma inh	MCF10A rereplic	VP16 counter
COc1nc2ccccc2nc1N1CCN(c2ccc(F)cc2)CC1	1.4%	-3.5	0.2%	5.0%	1.4%	-6.7%
O=C(COc1ccccc1Br)c1ccc2c(c1)OCO2	1.3%	-24.5	-33.6%	x	-6.2%	x
COc1cc(OC)c(-c2oc3ccccc3c(=O)c2O)c(OC)c1	x	-8.1	16.4µM*	x	u	x
COC(=O)Cc1ccc(NC(=S)NCCSc2ccc(C)cc2)cc1	-3.9%	1.4	-0.9%	u	1.7%	0.7%[10 µM]
CC(Oc1ccc(Br)cc1)C(=O)Nc1nc(-c2ccccn2)cs1 (centres undefined)	u	-3.6	u	2.51µM*	11.8%	3.16µM*
CCn1c2ccccc2c2cc(NC(=O)c3cccc(OC)c3OC)ccc21	u	1.9	1.4%	u	8.1%	-0.2%
NC(=O)NC(=O)COC(=O)c1ccc(Cl)c(S(=O)(=O)N(Cc2ccccc2)c2ccc(Cl)cc2)c1	3.8%	0.5	20.0%	-15.4%	20.6µM*	u
COc1ccc(NC(=O)CCNS(=O)(=O)c2ccc(C)c(C)c2)cc1OC	3.5%	-12.6	-9.7%	10.0%	14.5%	2.1%
CC(C)C[C@H](NC(=O)c1[nH]cnc1C(=O)N[C@@H](Cc1ccccc1)C(=O)OC(C)(C)C)C(=O)OC(C)(C)C	11.9%	-17.6	19.9%	3.16µM*	u	11.2µM*
COc1ccc(/C=C(/NC(=O)c2ccccc2)c2nc3ccccc3[nH]2)cc1OC	4.3%	-5.0	u	21.5%	20.6µM*	-12.3%
CCC1Oc2ccc(C)cc2N(CC(=O)N2CCN(c3ccccc3OC)CC2)C1=O (centres undefined)	-4.6%	x	x	x	x	x
COc1ccc(/C=C2\SC(=S)N(CCCC(=O)NNC(=O)c3ccccc3O)C2=O)cc1	u	12.0	29.6%	0.708µM*	23.0%	1.58µM*
CCOc1ncccc1C(=O)OCc1ccc(C(=O)OC)cc1	u	-11.8	7.31µM*	36.6%	2.6%	u
O=C(c1cc2c(cc1Br)OCCCO2)N1CCCCC1	-4.9%	3.4	-0.2%	13.7%	-1.0%	13.0%
Cn1cc(/C=N/NC(=O)c2ccccc2O)c2ccccc21	u	4.1	-3.0%	0.562µM*	-0.9%	0.891µM*
